Laboratory results from PubChem BioAssay AID2578 (National Center for Advancing Translational Sciences (NCATS), 2010).
The source made the active and inactive calls. Calls come from the whole dose curve; as a rule, active = well fitted curve in the direction sought with a large enough effect; inactive = no such curve, though single readings can be large or run the other way.

Target: Alpha-galactosidase A (Homo sapiens) (UniProt P06280)
Experiment: qHTS Assay for Inhibitors and Activators of N370S glucocerebrosidase as a Potential Chaperone Treatment of Gaucher Disease: Alpha-Galactosidase Counterscreen
Settings: purified enzyme, 4-MU-alpha-Gal fluorescence, 20 min; series mostly up to 57.5 µM
Description: NIH Chemical Genomics Center [NCGC] NIH Molecular Libraries Probe Production Centers Network [MLPCN] MLPCN Grant: MH086442-01 Assay Submitter (PI): Wei Zheng Glucocerebrosidase (GC) catalyzes the hydrolysis of beta-glucocerebroside to glucose and ceramide in lysosomes. Mutations in the glucocerebrosidase gene result in Gaucher disease, an autosomal recessive lysosomal storage disorder. Many of the mutations encountered in patients with Gaucher disease are missense alterations that may cause misfolding, decreased stability and/or mistrafficking of this lysosomal protein. […] These inhibitors include iminosugar analogs and three non-iminosugar inhibitors identified from a previous HTS of 62,000 compounds with the wild type recombinant enzyme. However, the enhancement of enzyme activity by the chaperone action of an enzyme inhibitor must be balanced against the direct inhibition of the enzyme. An enzyme activator could also function as a chaperone by binding to the enzyme and helping to correct its misfolding and mistrafficking. While activators for GC have not yet been identified, they may have better therapeutic potential than inhibitors. Therefore the discovery and development of chemical activators may provide a new strategy for the chaperone therapy. To characterize compound selectivity, selected hits from the primary screen were screened against purified alpha-galactosidase, a related sugar hydrolase. Alpha-galactosidase is a homodimeric glycoprotein that hydrolyzes the terminal alpha-galactosyl moieties from glycolipids and glycoproteins.
NCGC Assay Protocol Summary: This is a fluorogenic enzyme assay with 4-Methylumbelliferyl alpha-D-galactopyranoside as the substrate and human […] as the enzyme preparation. Upon the hydrolysis of this fluorogenic substrate, the resulting product, […]. 4-Methyllumbelliferone, can be excited at 365 nm and emits at 440 nm. This fluorescence which can be detected by a standard fluorescence plate reader. Data were normalized to the controls for basal activity (without enzyme) and 100% activity (with enzyme). In the AC50 values were determined from concentration-response data modeled with the standard Hill equation. Assay buffer: 50 mM citric acid (titrated with potassium phosphate to pH 4.5), 0.005% Tween-20, pH 4.5. (pH 4.5 is an optimal condition for this enzyme assay) 1536-well assay protocol for the human alpha-galactosidase: (1) Add 2 ul/well of enzyme (12 nM final) (2) Add 23 nL compounds in DMSO solution. The final titration was 0.7 nM to 77 uM. (3) Add 1 ul of substrate ([…]) (4) Incubate at room temperature for 20 min. (5) Add 2 ul stop solution (1M NaOH and 1M Glycine mixture, pH 10) (6) Detect the assay plate in a ViewLux plate reader (PerkinElmer) with Ex=365 nm and Em=440nm. Keywords: MLSMR, MLPCN, NIH Roadmap, qHTS, NCGC, : Alpha-galactosidase, Fabry Disease, pharmacological chaperone, chaperone therapy

Sequence of Alpha-galactosidase A (Homo sapiens) (P06280 whole entry, looked up): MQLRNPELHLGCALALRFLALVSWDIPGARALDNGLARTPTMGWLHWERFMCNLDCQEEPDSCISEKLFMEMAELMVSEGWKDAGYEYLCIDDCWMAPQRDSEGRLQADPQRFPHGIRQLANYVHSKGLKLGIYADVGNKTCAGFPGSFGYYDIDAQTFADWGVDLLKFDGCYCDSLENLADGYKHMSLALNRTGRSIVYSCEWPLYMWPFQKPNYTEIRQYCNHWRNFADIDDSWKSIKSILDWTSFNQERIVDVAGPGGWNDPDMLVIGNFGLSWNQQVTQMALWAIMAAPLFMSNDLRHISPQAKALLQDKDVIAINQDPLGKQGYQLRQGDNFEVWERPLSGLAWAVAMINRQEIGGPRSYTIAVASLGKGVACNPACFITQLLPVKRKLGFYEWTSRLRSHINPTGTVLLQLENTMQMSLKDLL

SMILES | outcome
Cc1ccc(-c2nc(N3CCN(S(=O)(=O)c4ccc(F)cc4)CC3)c3ccc(Cl)cc3n2)cc1 | inactive
CCOC(=O)c1ccc(S(=O)(=O)N2CCN(c3nc(-c4cccs4)nc4ccccc34)CC2)cc1 | inactive
O=S(=O)(c1ccc2c(c1)OCCO2)N1CCN(c2nc(-c3cccs3)nc3ccccc23)CC1 | inactive
CC(C)(C)c1ccc(S(=O)(=O)N2CCN(c3nc(-c4cccs4)nc4ccccc34)CC2)cc1 | inactive
COc1ccc(-c2nc(N3CCN(S(=O)(=O)c4ccc(C)cc4)CC3)c3ccccc3n2)cc1 | inactive
O=S(=O)(c1ccc(Cl)cc1)N1CCN(c2nc(-c3ccc(Cl)cc3)nc3ccccc23)CC1 | inactive
O=S(=O)(c1ccc(Cl)cc1)N1CCN(c2nc(-c3ccc(F)cc3)nc3cc(Cl)ccc23)CC1 | inactive
NS(=O)(=O)c1ccc(S(=O)(=O)N2CCN(c3nc(-c4ccccc4)nc4ccccc34)CC2)cc1 | inactive
O=S(=O)(c1cccc(Cl)c1)N1CCN(c2nc(-c3cccs3)nc3ccccc23)CC1 | inactive
O=S(=O)(c1ccc(OC(F)(F)F)cc1)N1CCN(c2nc(-c3cccs3)nc3ccccc23)CC1 | inactive
COc1ccc(S(=O)(=O)N2CCN(c3nc(-c4ccccc4)nc4ccccc34)CC2)cc1 | inactive
O=S(=O)(c1cccc(C(F)(F)F)c1)N1CCN(c2nc(-c3ccccc3)nc3ccccc23)CC1 | inactive
O=S(=O)(c1ccc(Cl)cc1)N1CCN(c2nc(-c3ccccc3)nc3ccccc23)CC1 | inactive
O=S(=O)(c1ccc2c(c1)CCCC2)N1CCN(c2nc(-c3ccccc3)nc3ccccc23)CC1 | inactive
O=S(=O)(c1ccccc1C(F)(F)F)N1CCN(c2nc(-c3cccs3)nc3ccccc23)CC1 | inactive
O=S(=O)(c1cccc(C(F)(F)F)c1)N1CCN(c2nc(-c3cccs3)nc3ccccc23)CC1 | inactive
Cc1ccc(S(=O)(=O)N2CCN(c3nc(-c4ccc(F)cc4)nc4cc(Cl)ccc34)CC2)cc1 | inactive
O=S(=O)(c1ccc2c(c1)OCCO2)N1CCN(c2nc(-c3ccccc3)nc3ccccc23)CC1 | inactive
O=S(=O)(c1ccc(F)cc1)N1CCN(c2nc(-c3ccccc3)nc3ccccc23)CC1 | inactive
O=S(=O)(c1cccc(Br)c1)N1CCN(c2nc(-c3cccs3)nc3ccccc23)CC1 | inactive
S=C(NCCCc1cnc[nH]1)NCCCN(Cc1ccc(Cl)c(Cl)c1)c1ccc(Br)cn1 | inactive
N#Cc1ccc(S(=O)(=O)N2CCN(c3nc(-c4ccccc4)nc4ccccc34)CC2)cc1 | inactive
CCOc1ccc(S(=O)(=O)N2CCN(c3nc(-c4ccccc4)nc4ccccc34)CC2)cc1OCC | inactive
N#Cc1ccc(S(=O)(=O)N2CCN(c3nc(-c4cccs4)nc4ccccc34)CC2)cc1 | inactive
O=S(=O)(c1ccccc1)N1CCN(c2nc(-c3cccs3)nc3ccccc23)CC1 | inactive
O=S(=O)(c1ccc2ccccc2c1)N1CCN(c2nc(-c3ccccc3)nc3ccccc23)CC1 | inactive
O=S(=O)(c1ccccc1)N1CCN(c2nc(-c3ccc(F)cc3)nc3cc(Cl)ccc23)CC1 | inactive
O=S(=O)(c1ccccc1C(F)(F)F)N1CCN(c2nc(-c3ccccc3)nc3ccccc23)CC1 | inactive
CC(=O)c1ccc(S(=O)(=O)N2CCN(c3nc(-c4ccccc4)nc4ccccc34)CC2)cc1 | inactive
O=S(=O)(c1ccc(Cl)cc1)N1CCN(c2nc(-c3cccs3)nc3ccccc23)CC1 | inactive
